# Data from PubChem BioAssay (NCI).
# This is part of a sample that, as a whole, favours compounds with a hit. Of some 83,000 tested, about 20% had one in any assay.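 Assay: single dose, 48 h. Readout: percent growth (0 = no net growth; negative = cell death). Active: <10.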 Values without a mark were called inactive. The source made the active and inactive calls.
# System: SK-MEL-2 melanoma
# Assay: NCI-60 one-dose screen, 48 h (100 = growth as untreated, 0 = no growth, -100 = all killed)
# Conditions: 10 µM unless noted
row,SMILES,growth
1,Brc1c2c(c(Br)c3ccccc13)CCCC2,93.8%
2,CC1(C)CC2=C3C=C[C@@H]4[C@@]5(C)CCC(=O)C(C)(C)[C@@H]5CC[C@@]4(C)[C@]3(C)CC[C@@]2(C(=O)O)CC1=O,68.3%
3,O=S(=O)(NCCNc1nccc(-c2c(-c3cccc(F)c3)nc3occn23)n1)c1ccc(Br)cc1,103%
4,COc1ccc(-c2cc(-c3ccc(Cl)cc3)c(C#N)c(=O)n2CCCCC(=O)Nc2ccccc2N)cc1,79.7%
5,COc1ccc2c3c([nH]c2c1)C(=O)c1nc(C)ccc1C3=O,66.7%
6,Cc1c(-n2nnc(-c3nc4ccccc4s3)c2N)c(=O)n(-c2ccccc2)n1C,107%
7,COc1ccc(/C=C2\COc3ccc(O)c(O)c3C2=O)cc1,57.4%
8,O=C1c2cccnc2C(=O)c2c1c(C(=O)NCCCN1CCCCC1)c1ccccn21,-40.3% (active)
9,Cc1ccc(CNc2ccc(Cl)cc2NCc2ccc(C)c(O)c2)cc1O,33.3%
10,Cc1ccc(Sc2nnc(/N=C3\C(=O)Nc4ccccc43)s2)cc1,105%
11,O=C(Cn1cc(CN2CCCCCC2)nn1)Nc1ccc2c(ccn2Cc2ccccc2)c1,93.2%
12,Cc1noc(C)c1C(=O)OCc1coc2ccccc2c1=O,81.4%
13,S=C1CCSC(=S)N1CCCN1C(=S)CCSC1=S,96.1%
14,Oc1ccc(CCn2c(O)c(/C=C3\CN=c4ccccc4=N3)sc2=S)cc1,91.5%
15,COc1ccc(-c2nnc3n(C)c(=O)c4ccccc4n23)cc1N,22%
16,Cn1cccc1C(=O)C1C(c2cccc([N+](=O)[O-])c2)C2C3CCCCC3CN2C12C(=O)Nc1ccc(Cl)cc12 (configuration not stated),66.5%
17,CCOC(=O)C#Cc1c(C(=O)OCC)nnn1[C@@H]1O[C@H](CO)[C@H]2OC3(CCCCC3)O[C@H]21,106%
18,O=[N+]([O-])c1ccc(N/N=C(/C(=N/Nc2ccc([N+](=O)[O-])cc2)c2ccccc2)c2ccccc2)cc1,11.2%
19,N#Cc1c(-c2ccccc2)cc(-c2ccccc2)n(CCCCCC(=O)Nc2ccccc2N)c1=O,89.7%
20,CC1(c2ccccc2O)NN=C(/N=C/c2cccc([N+](=O)[O-])c2)N1C(Cc1c[nH]c2ccccc12)C(=O)O (configuration not stated),87.8%
21,O=C(OCc1ccc2c(Cl)cc(Cl)c(O)c2n1)n1cncn1,36.6%
22,Clc1ccc(CNc2c3ccccc3nc3ccccc23)cc1,72.4%
23,CCSc1nc(NC)c2cc(-c3ccc(C(F)(F)F)cc3)ccc2n1,98.2%
24,CCCCCCCCCCCCCCCCCCOc1ccccc1CC(=O)OCC[N+]1(C)CCCC1,65.6%
25,O=C(c1ccc(-c2ccccc2)cc1)c1ccc([N+](=O)[O-])cc1,104%
26,O=C1Nc2ccccc2/C1=C\c1nc(-c2ccccc2F)n2ccccc12,-6.84% (active)
27,O=C(OCc1ccc2cccc(O)c2n1)N1CCN(C(=O)c2cc3cc(F)ccc3[nH]2)CC1,-59.7% (active)
28,O=C(NNc1nccc(Nc2ccc(S(=O)(=O)Nc3ccncc3)cc2)n1)c1ccccc1,106%

# System: EKVX NSCLC
# Assay: as above
# Conditions: 10 µM unless noted
row,SMILES,growth
1,CC(=O)OC[C@]12CCC(C)(C)C[C@H]1[C@@]1(O)[C@H](O)C[C@@H]3[C@@]4(C)CCCNC(C)(C)[C@@H]4CC[C@@]3(C)[C@]1(C)CC2,101%
2,COC(C(=O)[C@@H](O)[C@@H](C)O)[C@@H]1Cc2cc3cc(O[C@H]4C[C@@H](O[C@H]5C[C@@H](O)[C@H](O)C(C)O5)[C@H](O)C(C)O4)cc(O)c3c(O)c2C(=O)[C@H]1O[C@H]1C[C@@H](O[C@H]2C[C@@H](O[C@H]3C[C@@H](OC)[C@H](O)C(C)O3)[C@@H](O)C(C)O2)[C@H](O)C(C)O1 (some centres not stated),68.4%
3,O=C1CNC(c2ccccc2)C(c2ccccc2)N1 (configuration not stated),102%
4,CCc1n(Cc2ccc3ccccc3c2)cc[n+]1Cc1ccc2ccccc2c1,11.9%
5,O=C(/C=C/c1ccc(Cl)cc1)c1cccc(Nc2nc(Nc3ccccc3)nc(Nc3ccccc3)n2)c1,106%
6,C=C1C(=O)O[C@H]2[C@H]1CC/C(COC(=O)NCc1cc[nH]c1)=C\CC[C@@]1(C)O[C@@H]21,61.7%
7,CN1CCN(C(=O)c2ccc(NC(=O)Nc3ccc(-c4nc(N5CCOCC5)c5cccn5n4)cc3)cc2)CC1,-22.8% (active)
8,O=C1c2cccnc2C(=O)c2c1c(C(=O)NCCn1ccnc1)c1ccccn21,56.9%
9,Cc1nn(-c2ccccc2)c(Oc2ccccn2)c1-c1nc2ccccc2s1,90.4%
10,CCN(CC)c1nc(SCc2ccccc2Cl)ncc1C,101%
11,COc1cc(-c2nc3cc(Cl)c(Cl)cc3[nH]2)ccc1OCC(=O)N=Nc1c(O)[nH]c2ccc([N+](=O)[O-])cc12,96.2%
12,Brc1c2c(c(Br)c3ccccc13)CCCC2,97.2%
13,CC1(C)CC2=C3C=C[C@@H]4[C@@]5(C)CCC(=O)C(C)(C)[C@@H]5CC[C@@]4(C)[C@]3(C)CC[C@@]2(C(=O)O)CC1=O,63.3%
14,O=S(=O)(NCCNc1nccc(-c2c(-c3cccc(F)c3)nc3occn23)n1)c1ccc(Br)cc1,89.5%
15,COc1ccc(-c2cc(-c3ccc(Cl)cc3)c(C#N)c(=O)n2CCCCC(=O)Nc2ccccc2N)cc1,47.3%
16,COc1ccc2c3c([nH]c2c1)C(=O)c1nc(C)ccc1C3=O,53.6%
17,Cc1c(-n2nnc(-c3nc4ccccc4s3)c2N)c(=O)n(-c2ccccc2)n1C,101%
18,COc1ccc(/C=C2\COc3ccc(O)c(O)c3C2=O)cc1,48%
19,O=C1c2cccnc2C(=O)c2c1c(C(=O)NCCCN1CCCCC1)c1ccccn21,-100% (active)
20,Cc1ccc(CNc2ccc(Cl)cc2NCc2ccc(C)c(O)c2)cc1O,80.2%

row,SMILES,growth
1,Cc1ccc(Sc2nnc(/N=C3\C(=O)Nc4ccccc43)s2)cc1,102%
2,O=C(Cn1cc(CN2CCCCCC2)nn1)Nc1ccc2c(ccn2Cc2ccccc2)c1,96.1%
3,Cc1noc(C)c1C(=O)OCc1coc2ccccc2c1=O,86.9%
4,S=C1CCSC(=S)N1CCCN1C(=S)CCSC1=S,101%
5,Oc1ccc(CCn2c(O)c(/C=C3\CN=c4ccccc4=N3)sc2=S)cc1,80.8%
6,COc1ccc(-c2nnc3n(C)c(=O)c4ccccc4n23)cc1N,55.7%
7,Cn1cccc1C(=O)C1C(c2cccc([N+](=O)[O-])c2)C2C3CCCCC3CN2C12C(=O)Nc1ccc(Cl)cc12 (configuration not stated),46.4%
8,CCOC(=O)C#Cc1c(C(=O)OCC)nnn1[C@@H]1O[C@H](CO)[C@H]2OC3(CCCCC3)O[C@H]21,105%
9,O=[N+]([O-])c1ccc(N/N=C(/C(=N/Nc2ccc([N+](=O)[O-])cc2)c2ccccc2)c2ccccc2)cc1,94.1%
10,N#Cc1c(-c2ccccc2)cc(-c2ccccc2)n(CCCCCC(=O)Nc2ccccc2N)c1=O,50.8%
11,CC1(c2ccccc2O)NN=C(/N=C/c2cccc([N+](=O)[O-])c2)N1C(Cc1c[nH]c2ccccc12)C(=O)O (configuration not stated),77.6%
12,O=C(OCc1ccc2c(Cl)cc(Cl)c(O)c2n1)n1cncn1,26.4%
13,Clc1ccc(CNc2c3ccccc3nc3ccccc23)cc1,62.6%
14,CCSc1nc(NC)c2cc(-c3ccc(C(F)(F)F)cc3)ccc2n1,96.6%
15,CCCCCCCCCCCCCCCCCCOc1ccccc1CC(=O)OCC[N+]1(C)CCCC1,53.8%
16,O=C(c1ccc(-c2ccccc2)cc1)c1ccc([N+](=O)[O-])cc1,98%
17,O=C1Nc2ccccc2/C1=C\c1nc(-c2ccccc2F)n2ccccc12,47.6%
18,O=C(OCc1ccc2cccc(O)c2n1)N1CCN(C(=O)c2cc3cc(F)ccc3[nH]2)CC1,-87.8% (active)
19,O=C(NNc1nccc(Nc2ccc(S(=O)(=O)Nc3ccncc3)cc2)n1)c1ccccc1,104%
